# Source: PubChem BioAssay (NCI)
# About 83,000 compounds went through this panel and 20% of them were active in at least one assay; those are over-represented in the sample as a whole.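 Negative percent growth values reflect cell death: -40 means 40% of the cells present at the start died, and -100 means all died.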 Unmarked numbers belong to inactive results. The source made the active and inactive calls. The calls were made as follows: active = growth percent below 10; inactive = the rest.
# Experiments:
# Test in all cases: NCI-60 one-dose screen, 48 h (100 = growth as untreated, 0 = no growth, -100 = all killed)
# [1] = system: DU-145 prostate; details: 10 µM unless noted
# [2] = system: K-562 leukemia; details: 10 µM unless noted
# [3] = system: MALME-3M melanoma; details: 10 µM unless noted
# [4] = system: MDA-MB-231 breast; details: 10 µM unless noted
# [5] = system: RXF 393 renal; details: 10 µM unless noted
# [6] = system: SF-268 CNS; details: 10 µM unless noted
# [7] = system: SF-295 CNS; details: 10 µM unless noted
# [8] = system: SF-539 CNS; details: 10 µM unless noted
# [9] = system: UACC-257 melanoma; details: 10 µM
# [10] = system: M14 melanoma; details: 10 µM unless noted
# [11] = system: HCT-15 colon; details: 10 µM unless noted
# [12] = system: HT29 colon; details: 10 µM unless noted
# [13] = system: SNB-75 CNS; details: 10 µM unless noted
# [14] = system: SNB-19 CNS; details: 10 µM unless noted
# [15] = system: U251 CNS; details: 10 µM unless noted
# [16] = system: PC-3 prostate; details: 10 µM unless noted
# [17] = system: SK-MEL-5 melanoma; details: 10 µM unless noted
# [18] = system: UACC-62 melanoma; details: 10 µM unless noted
# [19] = system: LOX IMVI melanoma; details: 10 µM unless noted
# [20] = system: SK-MEL-28 melanoma; details: 10 µM unless noted
SMILES,growth [1],growth [2],growth [3],growth [4],growth [5],growth [6],growth [7],growth [8],growth [9],growth [10],growth [11],growth [12],growth [13],growth [14],growth [15],growth [16],growth [17],growth [18],growth [19],growth [20]
COc1cc(CNC(=O)Cc2ccccc2[N+](=O)[O-])ccc1OCC(=O)NO,108%,105%,100%,102%,116%,102%,105%,95.9%,105%,101%,105%,110%,95.6%,98.7%,106%,95.9%,103%,92.7%,100%,109%
COc1ccccc1/C=C/C=N/NC1=NC2C(S1)N(C)C(=O)N2c1ccccc1 (stereo not given),8.54% (active),14.3%,45.7%,18.8%,1.56% (active),44.4%,9.01% (active),-15.5% (active),79.8%,-12.1% (active),12.1%,15.9%,18.3%,22.7%,23.5%,26.9%,-12.6% (active),33%,-0.484% (active),60.3%
Cc1cc(-c2ccc3nc(N)sc3c2)nc2ccc3[nH]ncc3c12,48.1%,21.1%,33.4%,46.2%,47%,49.5%,29.2%,20.9%,46.4%,19.7%,33.9%,21.1%,-12.7% (active),39.8%,29.3%,62.5%,26.3%,21.9%,43.8%,38.4%
CC(=O)Nc1cccc(-n2cnc3cc(-c4ccc(O)cc4)ccc32)c1,27.9%,8.67% (active),73.7%,61.1%,-6.91% (active),46.2%,17.1%,-5.03% (active),79.6%,53.2%,24.8%,28.2%,-31.7% (active),33.4%,23.1%,35.7%,28.3%,36.5%,36.6%,78%
COc1cccc(/C=C/C(=O)c2ccc(NC(=O)COc3cccc4cccnc34)cc2)c1,90.2%,82.1%,108%,98.4%,107%,96.3%,96.6%,101%,103%,104%,94.8%,98.2%,97.4%,95.9%,97.2%,93.3%,94.9%,94.5%,78%,104%
CCOC(=O)c1nn(-c2ccc(C)cc2)c(=O)c2c(N)c(C#N)c(-c3ccc(OC)cc3)cc12,109%,118%,93.8%,84.8%,104%,95.5%,103%,102%,107%,102%,99.2%,99.4%,67.3%,91.3%,103%,94.8%,99.9%,94.9%,95.5%,100%
C/C(=N\NC(=O)CSc1nc2sc3c(c2c(=O)n1-c1ccccc1)CCC(C)C3)c1ccc(Cl)cc1 (stereo not given),22.8%,16.5%,29.1%,39.8%,-23.3% (active),23.8%,40.9%,18.5%,75%,-34% (active),25.7%,62.8%,41.5%,35.3%,26.7%,31.7%,-14.9% (active),4.83% (active),6.72% (active),25.4%
Cc1ccc(NC(=O)N[C@@H](Cc2cc(F)cc(F)c2)C(=O)NC2C(=O)N3CCC[C@H]3C(=O)N3CCCC[C@H]3C(=O)N[C@@H](C)C(=O)N3C[C@H](C)C[C@H]3C(=O)O[C@H]2C)c(F)c1 (stereo not given in full),25.7%,20.2%,44.3%,34.6%,-7.39% (active),34.9%,9.62% (active),39.2%,16.9%,23%,14.1%,26.5%,34.7%,26.3%,28.3%,15%,2.32% (active),30.3%,25.3%,44.1%
O=C1Nc2cc(OC(F)(F)F)ccc2Oc2ccc(-c3ccnc(N4CCNCC4)c3)cc21,-48.5% (active),-11.4% (active),-79.3% (active),-38.2% (active),-73.4% (active),26.8%,-25.7% (active),-89.8% (active),77.3%,-90.5% (active),-51.4% (active),-72.7% (active),-5.02% (active),27.2%,-78.6% (active),13.8%,-85.3% (active),-70.7% (active),-85.8% (active),-80.9% (active)
O=c1[nH]c2cc(Cl)ccc2n1C1CCN(c2ccc3nnc(Cl)n3n2)CC1,99.8%,81.4%,104%,95.6%,83.7%,92.5%,87.5%,91%,95.9%,98.1%,96.5%,93.2%,73.1%,92.6%,99.2%,82%,91.6%,75.8%,99.1%,91.1%
CCOC(=O)Nc1cccc(-n2cnc3cc(-c4ccc(O)cc4)ccc32)c1,19.7%,7.15% (active),77.7%,33.7%,-12.8% (active),38.9%,14.6%,4.17% (active),83.6%,29.6%,9.71% (active),5.49% (active),3.54% (active),27.1%,19.1%,29.9%,9.15% (active),35.8%,41.2%,63.8%
COc1cc2oc(-c3cccc(NC(=O)c4cc(NC(=O)[C@H](C)NC(=O)OC(C)(C)C)ccc4C)c3)cc(=O)c2c(OC)c1OC,62.2%,47.4%,92.5%,65.1%,67.7%,79.4%,65.5%,79.4%,118%,97.9%,50.8%,75.5%,102%,65.4%,53.5%,68.8%,63.2%,75.4%,53.8%,87%
O=C(Cn1cc(CN2C(=O)c3ccc([N+](=O)[O-])cc3C2=O)nn1)Nc1ccccc1Br,113%,98.5%,99.5%,103%,119%,106%,108%,107%,106%,101%,102%,112%,87.5%,102%,109%,102%,104%,90.7%,116%,108%
CCn1c2ccc(/C=N/OCCCN(C)C)cc2c2cc(/C=N/OCCCN(C)C)ccc21,17.1%,-17.5% (active),-88.3% (active),-9.87% (active),-73.3% (active),79.1%,-66.5% (active),-80.4% (active),-67.1% (active),-84.4% (active),-13% (active),-58.8% (active),82.8%,59.3%,-30.9% (active),32.4%,-95.6% (active),10.6%,-91.8% (active),-33.8% (active)
COC[C@@]1(C)CC[C@]2(C)CC[C@]3(C)C(=CC[C@@H]4[C@@]5(C)CCCNC(C)(C)[C@@H]5CC[C@]43C)C2C1 (stereo not given in full),73.6%,6.79% (active),56.7%,77.7%,72.2%,77.1%,3.52% (active),62.7%,60%,50.1%,16.1%,23.3%,104%,67.5%,35.3%,46.4%,87.7%,64.5%,12.6%,66.6%
